According to PubChem BioAssay (EPA / NIEHS):
Calls of active or inactive are those of the source. Rule for the calls: active = hit-call score of the fitted dose curve at least 0.9, where 1 is the maximum; inactive = score below 0.9.

What follows are compounds tested on succinate dehydrogenase complex iron sulfur subunit B (SDHB), SDHB (gene 6390) (assay: LTEA_HepaRG_SDHB: Life Technologies and Expression Analysis (LTEA) Assay for succinate dehydrogenase complex iron sulfur subunit B (SDHB) using HepaRG (AID 2283528)). Settings: mRNA level, 48 h; actives raise or lower the signal.
Experimental: LTEA_HepaRG is a cell based, multiplexed-readout assay that uses HepaRG, a human liver cell line, with measurements taken at 48 hours after chemical dosing on a 96-well plate.LTEA_HepaRG_SDHB is one of 102 assay component(s) measured in the LTEA HepaRG cell culture assay. It is a marker of Cell proliferation, survival, death.Data from the assay component LTEA_HepaRG_SDHB was analyzed into 1 endpoint. This assay endpoint, LTEA_HepaRG_SDHB, was analyzed with bidirectional fitting relative to DMSO as the negative control and baseline of activity. Using a type of inducible reporter, measures of mRNA induction for gain or loss-of-signal activity can be used to understand regulation of transcription factor activity. To generalize the intended target to other relatable targets, this assay endpoint is annotated to the oxidoreductase intended target family, where the subfamily is ubiquinone.
A total of 1060 chemcials from the ToxCast library were tested in eight-point concentration-response experiments. Cell culture and cytotoxicity assays were conducted at Thermo Fisher Scientific's Custom Services facility (Madison, WI). A single lot of human HepaRG cells (Thermo Fisher Scientific, Frederick, MD) was used for the cell culture experiments. 96-well format collagen type I coated plates of human HepaRG cells were prepared using established methods. Briefly, cryopreserved HepaRG cells were thawed, plated at a density of approximately 100,000 cells/well in HepaRG Thaw, Plate, and General Purpose media (HPRG770, Thermo Fisher Scientific), and incubated for 48 hours. 0.5% DMSO was selected as vehicle control to balance the requisite need of DMSO in HepaRG cultures to maintain differentiation (for example, baseline metabolism, proportions of hepatocytes vs. cholangiocytes), while enabling further hepatic receptor pathway activation (for example, PXR and CAR) in response to chemical exposure. 48 hours after plating, the culture medium was replaced with HepaRG Serum-Free Incudtion Media. Cells were exposed to each test chemical in duplicate and maintained in CO2 incubators for another 48 hours. Chemical plates were thawed to room temperature and 200x concentrations of treatment groups were prepared. 8-point conentration-reponse curves were made with the highest exposure at 100 uM, followed by half-log dilutions, all in 0.5% DMSO. Each test plate contained variouse controls, induction positive controls (1mM phenobarbital), cytotoxicity positive controls ([…] aflatoxin B1), vehicle controls (0.5% DMSO), and total lysis controls (0.5% DMSO). Cell morphology images were taken using an Essen IncuCyte FLR automated microscope, with six 96-well plates imaged in about 24 minutes. Images were captured and exported and JPEG files. Spent culture media was transfered to black-well plates for the LDH assay, and remaining media was sorted at -80 C for later use. Cells were treated with RLT buffer and frozen until shipped for gene expression analysis. Total RNA was isolated from the cell suspension in 75 uL of Buffer RLT (Qiagen, Germantown, MD 20874) by Quintiles/Expression Analysis (Durham, NC) using a custom isolation procedure. Total RNA from each plate well was transferred to a preamplification plate. Fluidigm's 96.96 Dynamic ArrayTM (Fluidigm, Amsterdam, the Netherlands) technology was used for gene expression analyses by quantitative reverse transcription polymerase chain reaction (qRT-PCR, performed by Quintiles/Expression Analysis, Durham, NC)89. Standard TaqManTM Assays (Applied Biosystems/ThermoFisher Scientific, Foster City, CA) were used to assess the expression of 93 genes selected based on their selectivity and sensitivity to important hepatic receptors known to be modulated by environmental chemicals; importance in human hepatocyte functionality; and hepatotoxicity. […]

SMILES	outcome
CCCN(CC)CC1COC2(CCC(C(C)(C)C)CC2)O1 (stereo not given)	inactive
Cc1c(COC(=O)[C@@H]2[C@H](/C=C(\Cl)C(F)(F)F)C2(C)C)cccc1-c1ccccc1	inactive
CCOc1nc(F)cc2nc(S(=O)(=O)Nc3c(Cl)cccc3Cl)nn12	inactive
COP(=S)(OC)Oc1ccc([N+](=O)[O-])c(C)c1	inactive
CN/C(=N\[N+](=O)[O-])NCc1cnc(Cl)s1	inactive
CC(C)NC(=O)N1CC(=O)N(c2cc(Cl)cc(Cl)c2)C1=O	inactive
CS(=O)(=O)c1ccc(C(=O)C2C(=O)CCCC2=O)c([N+](=O)[O-])c1	inactive
C=CCOC(=O)C(C)(C)OC(=O)c1cc(-n2c(=O)cc(C(F)(F)F)n(C)c2=O)ccc1Cl	inactive
COc1cc(Cl)c(OC)cc1Cl	inactive
CO/N=C(/C1=NOCCO1)c1ccccc1Oc1ncnc(Oc2ccccc2Cl)c1F	inactive
O=c1n(Cl)c(=O)n(Cl)c(=O)n1Cl	inactive
N#CN=C1SCCN1Cc1ccc(Cl)nc1	inactive
COC(=O)NC(=S)Nc1ccccc1NC(=S)NC(=O)OC	inactive
COc1ccc(-c2ccccc2)cc1NNC(=O)OC(C)C	inactive
Cc1cc(C)nc(Nc2ccccc2)n1	inactive
CC1(C)CON(Cc2ccccc2Cl)C1=O	inactive
CC(C)(C)C(=O)C(Oc1ccc(Cl)cc1)n1cncn1 (stereo not given)	inactive
CC(C)Nc1nc(Cl)nc(NC(C)C)n1	inactive
CC1(C)CCC(=Cc2ccc(Cl)cc2)C1(O)Cn1cncn1 (stereo not given)	inactive
CN=C=S	inactive

SMILES	outcome
CSC(=O)c1c(C(F)F)nc(C(F)(F)F)c(C(=O)SC)c1CC(C)C	inactive
COCC(=O)N(c1c(C)cccc1C)C(C)C(=O)OC (stereo not given)	inactive
CCNC(=O)NC(=O)C(C#N)=NOC	inactive
Nc1c(Cl)c(Cl)nc(C(=O)O)c1Cl	inactive
Cc1nc(N(C)C)nc(OC(=O)N(C)C)c1C	inactive
Cc1ccc(N=CN(C)C=Nc2ccc(C)cc2C)c(C)c1	inactive
Clc1nc(Cl)nc(Nc2ccccc2Cl)n1	inactive
Cc1cnc(C2=NC(C)(C(C)C)C(=O)N2)c(C(=O)O)c1 (stereo not given)	inactive
CCOP(=O)(OCC)Oc1nc(Cl)c(Cl)cc1Cl	inactive
COc1cc(OC)nc(NC(=O)NS(=O)(=O)c2ncccc2OCC(F)(F)F)n1	inactive
O=C1C2CC=CCC2C(=O)N1SC(Cl)(Cl)Cl (stereo not given)	inactive
CCOc1cc(C(C)(C)C)ccc1C1COC(c2c(F)cccc2F)=N1 (stereo not given)	inactive
CCNP(=S)(OC)O/C(C)=C/C(=O)OC(C)C (stereo not given)	inactive
Clc1cccc(C(Cl)(Cl)Cl)n1	inactive
CCCCC(O)(Cn1cncn1)c1ccc(Cl)cc1Cl (stereo not given)	inactive
CS(=O)(=O)c1cc(C(F)(F)F)ccc1C(=O)c1cnoc1C1CC1	inactive
CCOC(=O)C(C)OC(=O)c1cc(Oc2ccc(C(F)(F)F)cc2Cl)ccc1[N+](=O)[O-] (stereo not given)	inactive
OC(c1ccc(Cl)cc1)(c1ccc(Cl)cc1)C(Cl)(Cl)Cl	inactive
CCOc1nc(C(Cl)(Cl)Cl)ns1	inactive
O=P(O)(O)CCCl	inactive
